Assays:
[1] = target: Sphingosine kinase 1 (Homo sapiens) (UniProt Q9NYA1); settings: at 1 µM;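 note: mean SPHK1 inhibition value reported from the GSK PKIS kinase panel screen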
[2] = target: T1, Sphingosine kinase 2 (Homo sapiens) (UniProt Q9NRA0); settings: at 0.1 µM
T1 sequence (whole entry): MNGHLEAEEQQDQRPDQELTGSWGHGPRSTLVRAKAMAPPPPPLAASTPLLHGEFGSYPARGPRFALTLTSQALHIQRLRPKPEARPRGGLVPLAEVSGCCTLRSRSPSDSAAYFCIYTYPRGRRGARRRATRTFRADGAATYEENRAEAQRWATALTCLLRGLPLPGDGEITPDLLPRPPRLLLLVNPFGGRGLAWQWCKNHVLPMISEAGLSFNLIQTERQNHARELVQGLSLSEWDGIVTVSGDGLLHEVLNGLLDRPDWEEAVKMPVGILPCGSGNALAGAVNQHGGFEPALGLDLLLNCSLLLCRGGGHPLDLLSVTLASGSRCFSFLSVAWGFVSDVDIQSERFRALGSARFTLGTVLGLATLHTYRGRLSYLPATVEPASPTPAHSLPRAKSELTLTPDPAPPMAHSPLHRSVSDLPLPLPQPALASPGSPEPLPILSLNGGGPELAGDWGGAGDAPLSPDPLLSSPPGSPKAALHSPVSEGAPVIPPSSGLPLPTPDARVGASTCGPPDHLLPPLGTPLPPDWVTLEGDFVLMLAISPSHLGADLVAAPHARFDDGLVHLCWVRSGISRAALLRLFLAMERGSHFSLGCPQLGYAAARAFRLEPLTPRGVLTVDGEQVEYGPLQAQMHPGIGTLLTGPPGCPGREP

[3] = target: T1, Sphingosine kinase 2 (Homo sapiens); settings: at 1 µM
[4] = target: Casein kinase II subunit alpha (Homo sapiens) (UniProt P68400); settings: at 0.1 µM
[5] = target: Casein kinase II subunit alpha (Homo sapiens) (UniProt P68400); settings: at 1 µM
[6] = target: T2, Inhibitor of nuclear factor kappa-B kinase subunit beta (Homo sapiens) (UniProt O14920); settings: at 0.1 µM
T2 sequence (whole entry): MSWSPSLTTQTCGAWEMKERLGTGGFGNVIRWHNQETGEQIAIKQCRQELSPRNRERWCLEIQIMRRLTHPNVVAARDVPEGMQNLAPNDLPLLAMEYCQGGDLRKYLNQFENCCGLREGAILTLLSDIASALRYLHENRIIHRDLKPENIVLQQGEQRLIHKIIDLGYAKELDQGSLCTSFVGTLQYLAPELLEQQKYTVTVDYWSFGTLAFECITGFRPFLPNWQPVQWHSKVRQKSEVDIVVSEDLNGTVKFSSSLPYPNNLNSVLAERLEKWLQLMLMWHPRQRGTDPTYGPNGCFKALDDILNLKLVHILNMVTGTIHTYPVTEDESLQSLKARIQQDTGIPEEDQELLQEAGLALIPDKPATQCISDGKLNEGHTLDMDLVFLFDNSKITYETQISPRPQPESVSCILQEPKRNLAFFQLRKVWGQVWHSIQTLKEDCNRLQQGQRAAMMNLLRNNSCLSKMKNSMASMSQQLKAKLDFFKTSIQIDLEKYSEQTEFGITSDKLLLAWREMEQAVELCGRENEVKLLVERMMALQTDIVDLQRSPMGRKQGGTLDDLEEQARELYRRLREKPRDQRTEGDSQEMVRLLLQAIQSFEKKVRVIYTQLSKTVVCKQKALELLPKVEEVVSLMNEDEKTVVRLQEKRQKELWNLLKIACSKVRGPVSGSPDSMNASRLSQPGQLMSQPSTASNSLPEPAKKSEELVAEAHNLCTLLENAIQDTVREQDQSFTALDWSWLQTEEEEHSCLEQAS

[7] = target: T2, Inhibitor of nuclear factor kappa-B kinase subunit beta (Homo sapiens); settings: at 1 µM
[8] = target: T3, Inhibitor of nuclear factor kappa-B kinase subunit epsilon (Homo sapiens) (UniProt Q14164); settings: at 0.1 µM;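 note: mean inhibition of IKKε reported, from the GSK PKIS dataset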
T3 sequence (whole entry): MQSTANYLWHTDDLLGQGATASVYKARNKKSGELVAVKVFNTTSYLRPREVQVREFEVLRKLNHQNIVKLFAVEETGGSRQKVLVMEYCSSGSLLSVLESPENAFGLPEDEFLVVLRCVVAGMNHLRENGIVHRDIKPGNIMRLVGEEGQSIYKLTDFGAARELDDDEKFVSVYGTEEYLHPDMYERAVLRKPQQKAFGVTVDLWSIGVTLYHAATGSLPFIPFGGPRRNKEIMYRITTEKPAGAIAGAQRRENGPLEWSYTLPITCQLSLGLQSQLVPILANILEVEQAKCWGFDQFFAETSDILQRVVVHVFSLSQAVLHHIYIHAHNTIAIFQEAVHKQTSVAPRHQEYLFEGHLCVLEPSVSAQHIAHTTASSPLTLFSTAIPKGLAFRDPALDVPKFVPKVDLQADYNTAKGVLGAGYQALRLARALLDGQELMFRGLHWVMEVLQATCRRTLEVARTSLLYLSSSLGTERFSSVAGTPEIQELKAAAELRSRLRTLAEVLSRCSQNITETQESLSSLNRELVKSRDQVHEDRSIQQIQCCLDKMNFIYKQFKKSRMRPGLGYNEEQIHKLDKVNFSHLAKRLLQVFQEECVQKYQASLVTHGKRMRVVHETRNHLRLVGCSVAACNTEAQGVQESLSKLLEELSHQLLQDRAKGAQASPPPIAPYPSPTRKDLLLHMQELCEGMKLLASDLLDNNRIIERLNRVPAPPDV

[9] = target: T4, Inhibitor of nuclear factor kappa-B kinase subunit alpha (Homo sapiens) (UniProt O15111); settings: at 0.1 µM
T4 sequence (whole entry): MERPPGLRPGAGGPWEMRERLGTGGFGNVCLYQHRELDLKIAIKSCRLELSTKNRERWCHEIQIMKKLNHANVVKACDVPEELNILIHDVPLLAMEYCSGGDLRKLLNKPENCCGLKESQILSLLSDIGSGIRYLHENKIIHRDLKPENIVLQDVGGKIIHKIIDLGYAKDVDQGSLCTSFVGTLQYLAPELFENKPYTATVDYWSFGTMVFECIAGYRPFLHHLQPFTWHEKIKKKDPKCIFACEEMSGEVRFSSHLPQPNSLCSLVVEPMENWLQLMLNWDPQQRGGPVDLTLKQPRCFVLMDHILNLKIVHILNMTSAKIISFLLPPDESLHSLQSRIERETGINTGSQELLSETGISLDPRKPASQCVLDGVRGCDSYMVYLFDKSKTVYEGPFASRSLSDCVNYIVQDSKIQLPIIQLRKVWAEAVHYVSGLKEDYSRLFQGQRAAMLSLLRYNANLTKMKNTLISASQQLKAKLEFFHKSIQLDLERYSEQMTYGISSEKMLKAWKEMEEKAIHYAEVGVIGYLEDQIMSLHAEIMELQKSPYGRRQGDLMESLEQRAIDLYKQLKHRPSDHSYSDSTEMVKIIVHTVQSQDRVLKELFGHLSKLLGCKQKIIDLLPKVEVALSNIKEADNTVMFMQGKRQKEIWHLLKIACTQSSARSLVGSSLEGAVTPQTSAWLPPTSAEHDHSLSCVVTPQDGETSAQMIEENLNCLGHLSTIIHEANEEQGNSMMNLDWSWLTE

[10] = target: T4, Inhibitor of nuclear factor kappa-B kinase subunit alpha (Homo sapiens); settings: at 1 µM

Sequence of Sphingosine kinase 1 (Homo sapiens) (Q9NYA1 whole entry): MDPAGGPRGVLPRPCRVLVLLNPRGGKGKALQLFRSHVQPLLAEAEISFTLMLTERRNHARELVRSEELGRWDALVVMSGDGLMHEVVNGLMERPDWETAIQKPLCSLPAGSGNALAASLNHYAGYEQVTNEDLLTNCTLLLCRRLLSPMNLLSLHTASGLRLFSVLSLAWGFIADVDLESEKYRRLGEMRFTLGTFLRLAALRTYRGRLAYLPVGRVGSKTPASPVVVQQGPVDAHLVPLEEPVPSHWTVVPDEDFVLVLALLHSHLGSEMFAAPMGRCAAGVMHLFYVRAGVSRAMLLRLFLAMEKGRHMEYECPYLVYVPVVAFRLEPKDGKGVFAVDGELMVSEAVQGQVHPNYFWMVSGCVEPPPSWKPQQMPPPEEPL
Sequence of Casein kinase II subunit alpha (Homo sapiens) (P68400 whole entry, looked up): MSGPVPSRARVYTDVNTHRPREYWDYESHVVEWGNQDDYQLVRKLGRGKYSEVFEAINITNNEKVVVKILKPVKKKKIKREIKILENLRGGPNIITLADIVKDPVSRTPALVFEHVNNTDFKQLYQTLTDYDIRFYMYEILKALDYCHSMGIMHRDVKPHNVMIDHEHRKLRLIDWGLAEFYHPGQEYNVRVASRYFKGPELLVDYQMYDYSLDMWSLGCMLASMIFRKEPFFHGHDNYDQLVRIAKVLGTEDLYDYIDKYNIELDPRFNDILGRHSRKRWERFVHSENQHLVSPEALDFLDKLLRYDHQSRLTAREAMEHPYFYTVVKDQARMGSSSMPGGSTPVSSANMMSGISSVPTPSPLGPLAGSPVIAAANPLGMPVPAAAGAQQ

| SMILES | inhibition [1] [%] | inhibition [2] [%] | inhibition [3] [%] | inhibition [4] [%] | inhibition [5] [%] | inhibition [6] [%] | inhibition [7] [%] | inhibition [8] [%] | inhibition [9] [%] | inhibition [10] [%] |
| --- | --- | --- | --- | --- | --- | --- | --- | --- | --- | --- |
| NC(=O)c1cc(-c2ccncc2)cc(-c2ccccc2)c1N | 1.79 | -0.11 | -1.58 | 2.36 | 2.75 | 9.18 | 27.5 | 6.3 | – | – |
| Cc1ccc(NC(=O)c2ccoc2)cc1-c1ccc(C(=O)NCC2CC2)cc1 | -2.32 | 0.42 | -0.05 | 2.64 | 1.38 | 3.9 | 3.86 | 3.64 | 0.11 | 7.23 |
| COc1ccc(C2=C(N3CCc4ccccc43)C(=O)NC2=O)cc1 | -5.21 | 0.83 | 0.21 | 5.6 | 6.96 | 6.54 | 3.83 | 13.5 | 9.04 | 6.68 |
| Cc1ccc(C(=O)NC(C)C)cc1-c1ccc(C(=O)NCC2CC2)cc1 | -2.98 | -1.05 | 1.77 | 7.28 | 0.22 | -0.39 | -1.83 | -5.06 | 2.97 | -1.81 |
| CNC(=O)c1cncc(/C=C/c2c(C)cccc2C)c1 | -1.57 | 0.8 | 2.92 | 1.93 | 5.37 | 1.19 | -0.96 | 0.37 | 2.95 | -0.54 |
| O=C(Nc1n[nH]c2nc(-c3ccco3)ccc12)C1CC1 | -1.96 | 0.87 | -0.13 | 0.99 | -0.44 | -0.41 | -0.38 | -0.37 | 4.36 | -0.84 |
| NS(=O)(=O)c1ccc(Nc2cc(-c3ccc(O)c(F)c3)n[nH]2)cc1 | -3.17 | 0 | 0.11 | 5.31 | 29.6 | -0.76 | 0.06 | -4.53 | -1.61 | 3.48 |
| N#Cc1ccc(Oc2nccc(-c3c(-c4ccc(F)cc4)ncn3C3CCNCC3)n2)cc1 | 0.37 | -1.27 | -0.57 | – | 4.89 | 8.59 | 5.99 | 9.95 | 11.3 | 4.73 |
| COc1cc2ncn(-c3cc(OCCc4ccccc4)c(C(N)=O)s3)c2cc1OC | -2.62 | -3.06 | 0.29 | 1.36 | -0.04 | 3.03 | 0.18 | 2.79 | 6.65 | 1.12 |

Source: ChEMBL document CHEMBL1961873, “Compounds: GSK PKIS; Assays: Nanosyn kinase panel” (2012)
